Results on eight molecules are retold here after PubChem BioAssay (NCI).

Among the test systems are HCT-15 colon; HT29 colon; SNB-75 CNS; SNB-19 CNS; U251 CNS; PC-3 prostate; SK-MEL-5 melanoma; LOX IMVI melanoma; SK-MEL-28 melanoma; SK-MEL-2 melanoma; SN12C renal; UO-31 renal; TK-10 renal; ACHN renal; CAKI-1 renal; A498 renal; MOLT-4 leukemia; EKVX NSCLC; CCRF-CEM leukemia.
Holding throughout (test): NCI-60 one-dose screen, 48 h (100 = growth as untreated, 0 = no growth, -100 = all killed)
Common to all, as to conditions: 10 µM unless noted

Compounds without any hit were thinned out: in the full panel of roughly 83,000, 20% have a hit.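 Interpretation: 100, growth as untreated; towards 0, rising growth inhibition; 0, no net growth; 0 to -100, cell death. Compounds scoring below 10 were considered active.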 Values without a mark were called inactive. Active and inactive are the calls of the source.

`C=CC(=O)Nc1cccc(Oc2nccc(Nc3nnc(-c4ccc(Br)cc4)s3)n2)c1`: the growth in the assay on HCT-15 colon is 88.6%; in the assay with HT29 colon, 116%; in the assay on SNB-75 CNS it was 87.5%; in the assay on SNB-19 CNS, 97%; in the assay with U251 CNS it was 97.5%; in the assay on PC-3 prostate it was 89.5%. Besides, the growth with SK-MEL-5 melanoma was 94.7%; in the assay with LOX IMVI melanoma, 91.9%; in the assay on SK-MEL-28 melanoma, 108%; with SK-MEL-2 melanoma, 110%; in the assay on SN12C renal it was 99.2%; in the assay with UO-31 renal, 78.9%. The growth was 152% with TK-10 renal; 100% with ACHN renal; 81.2% in the assay with CAKI-1 renal; 101% in the assay on A498 renal; 100% in the assay with MOLT-4 leukemia.

With `COc1ccc(C(=O)/C=C/c2ccccc2)cc1S(N)(=O)=O`, the growth was 44.1% in the assay with HCT-15 colon; 63.6% with HT29 colon; 87.2% in the assay on SNB-75 CNS; 40% with SNB-19 CNS; 26.2% in the assay on U251 CNS; 74% with PC-3 prostate. For the same molecule, the growth in the assay with SK-MEL-5 melanoma is 88.2%; in the assay on LOX IMVI melanoma, 42%; in the assay with SK-MEL-28 melanoma it was 107%; with SK-MEL-2 melanoma it was 89.8%; in the assay on EKVX NSCLC it was 95.6%; in the assay with SN12C renal it was 44.9%. Further, the growth with UO-31 renal was 54.7%; in the assay with TK-10 renal it was 66.8%; with ACHN renal, 74.9%; in the assay on CAKI-1 renal, 82.3%; in the assay with A498 renal, 85.3%; in the assay with CCRF-CEM leukemia it was 57.8%. The growth in the assay with MOLT-4 leukemia is 57.5%.

As to `COc1cccc(-c2cn3nc(-c4cn(C)c5ccccc45)sc3n2)c1`, the growth with HCT-15 colon was 73.7%; with HT29 colon it was 91.1%; with SNB-75 CNS, 83.1%; with SNB-19 CNS, 91.7%; with U251 CNS, 97.7%; in the assay on PC-3 prostate it was 94.7%. The growth in the assay with SK-MEL-5 melanoma was 84.2%; in the assay with LOX IMVI melanoma, 97.6%; in the assay with SK-MEL-28 melanoma, 95.1%; with SK-MEL-2 melanoma, 102%; in the assay on EKVX NSCLC, 85.9%; in the assay with SN12C renal, 92%. Moreover, the growth with UO-31 renal is 71.7%; with TK-10 renal, 105%; with ACHN renal, 104%; in the assay with CAKI-1 renal, 82.6%; in the assay on A498 renal, 87.5%; in the assay with CCRF-CEM leukemia it was 92%. Moreover, the growth in the assay with MOLT-4 leukemia is 87.5%.

`COc1cc(/C=C/C(=O)c2cccc(-n3cc(-c4ccc(Cl)cc4)[nH]c3=O)c2)ccc1O`: the growth with HCT-15 colon was 37.8%; with HT29 colon, 27%; with SNB-75 CNS, 50.3%; with SNB-19 CNS, 94.9%; with U251 CNS, 32.4%; in the assay on PC-3 prostate it was 34.2%. Besides, the growth in the assay with SK-MEL-5 melanoma was 68.1%; with LOX IMVI melanoma, 13.1%; in the assay on SK-MEL-28 melanoma it was 58.6%; with SK-MEL-2 melanoma it was 58.5%; with EKVX NSCLC it was 68.7%; with SN12C renal, 46.4%. For the same molecule, the growth in the assay on UO-31 renal was 31.2%; in the assay on TK-10 renal, 104%; with ACHN renal, 60.4%; in the assay with CAKI-1 renal, 37.2%; with A498 renal, 106%; with CCRF-CEM leukemia, 19.5%. Besides, the growth in the assay with MOLT-4 leukemia was 24.2%.

As for `O=C(OCc1ccc2c(Cl)cc(Cl)c(O)c2n1)N1CCN(C(=O)c2cc3ccccc3[nH]2)CC1`, the growth is 22.2% with HCT-15 colon; 59.3% in the assay on HT29 colon; 36.3% with SNB-75 CNS; 24.5% in the assay with SNB-19 CNS; 13.6% in the assay with U251 CNS; 24.9% in the assay on PC-3 prostate. The growth is 25.1% in the assay on SK-MEL-5 melanoma; 24.6% with LOX IMVI melanoma; 27.2% in the assay with SK-MEL-2 melanoma; 23.5% with EKVX NSCLC; 28.1% in the assay with SN12C renal; 4.4% (active) in the assay with UO-31 renal. Further, the growth in the assay on TK-10 renal is 42.6%; with ACHN renal, 11.6%; in the assay on CAKI-1 renal, 17.1%; in the assay on A498 renal, 14.2%; in the assay with CCRF-CEM leukemia, 21%; in the assay on MOLT-4 leukemia it was 20.5%.

With `CCOC(=O)/C(=C(/C)NCC(C)C)c1cc(O)c(O)c2c(C)cc(=O)[nH]c12`, the growth was 29.8% in the assay on HCT-15 colon; 111% in the assay with HT29 colon; 78.2% in the assay on SNB-75 CNS; 50.9% in the assay with SNB-19 CNS; 46.8% in the assay with U251 CNS; 34.3% in the assay on PC-3 prostate. Further, the growth was 43.2% in the assay with SK-MEL-5 melanoma; 38.1% in the assay with LOX IMVI melanoma; 71% in the assay on SK-MEL-28 melanoma; 69.1% in the assay on SK-MEL-2 melanoma; 89.3% in the assay with EKVX NSCLC; 42.9% in the assay with SN12C renal. For the same molecule, the growth in the assay with UO-31 renal was 59.3%; in the assay on TK-10 renal it was 77.7%; with ACHN renal, 47.8%; in the assay with CAKI-1 renal, 51.4%; with A498 renal it was 79.2%; in the assay on CCRF-CEM leukemia, 11.2%. The growth with MOLT-4 leukemia is 10.5%.

Turning to `Cc1cc(NCCCNc2ccnc3cc(Cl)ccc23)nc(Nc2ccc(C(=O)N3CCCCC3)cc2)n1`, the growth in the assay with HCT-15 colon is 0.549% (active); in the assay with HT29 colon, -5.41% (active); with SNB-75 CNS, 26.7%; in the assay with SNB-19 CNS, 25.6%; in the assay on U251 CNS, -8.28% (active); in the assay on PC-3 prostate, 50.5%. The growth was -98.5% (active) in the assay on SK-MEL-5 melanoma; -77.1% (active) in the assay with LOX IMVI melanoma; -71.2% (active) in the assay on SK-MEL-28 melanoma; 75.7% in the assay with SK-MEL-2 melanoma; 48.4% in the assay with EKVX NSCLC; 36.6% in the assay on SN12C renal. In addition, the growth in the assay on UO-31 renal is 57.6%; with TK-10 renal, 5.49% (active); in the assay with ACHN renal, 43.2%; with CAKI-1 renal, 76.2%; in the assay with A498 renal it was 66.9%; with CCRF-CEM leukemia, 14.4%. Moreover, the growth in the assay on MOLT-4 leukemia was 20.7%.

`COC(=O)c1nc(-c2ccccc2)oc1S(=O)(=O)N1CCCC(C)C1` (stereo not drawn): the growth is 37.2% with HCT-15 colon; 56.3% with HT29 colon; 105% with SNB-75 CNS; 91.5% in the assay with SNB-19 CNS; 90.8% in the assay on U251 CNS; 71.6% in the assay on PC-3 prostate. The growth is 85.2% in the assay on SK-MEL-5 melanoma; 61.6% in the assay with LOX IMVI melanoma; 84.9% in the assay with SK-MEL-28 melanoma; 96.7% in the assay with SK-MEL-2 melanoma; 100% in the assay with EKVX NSCLC; 84.4% in the assay with SN12C renal. Also, the growth in the assay with UO-31 renal was 65.7%; in the assay with TK-10 renal, 50.6%; with ACHN renal it was 66.7%; with CAKI-1 renal it was 92.6%; with A498 renal it was 92.9%; in the assay with MOLT-4 leukemia it was 6.09% (active).
